# Compound activity deposited in PubChem by National Center for Advancing Translational Sciences (NCATS).
# A selection: hits, their analogues and other compounds. The true share with any hit is near 21%.
# HCV inhibitor = HCV inhibition; Huh7.5.1 HCVcc-Cre infection, luciferase reporter, 44 h; Potency, µM (series often up to 41.8 µM), usual class: inhibitors; 3.4% of 340,000 active; AID 651820
#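 Cells seeded at 1,000/well and cultured 4 h, then compounds added followed by HCVcc-Cre virus (~0.5 moi). After 44 h further culture, luciferase substrate was added, plates held 15 min at room temperature, and luminescence read for 15 sec.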
# Pf growth 48h = P. falciparum growth inhibition at 48 hours (one generation); Potency, µM (top dose mostly 28.7 µM), hits mostly inhibitors; AID 504832; P. falciparum luciferase growth in erythrocytes, 48 h; 5.9% of 310,000 active
#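 Cell-based growth assay: transgenic P. falciparum expressing firefly luciferase, cultured in red cells within RPMI 1640 containing 0.5% w/v Albumax, 24 mM bicarbonate and gentamycin. A drop in luciferase activity indicates inhibition.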
# Cycloheximide cs = counter-screen for Shiga toxin inhibitors: cycloheximide protein synthesis inhibition. cell reporter, cycloheximide protein synthesis inhibition counterscreen. max response, %. 12% of 300,000 active; in the data active = max response mostly above about 13%, no sharp cut-off; inactive = mostly below about 14%; also: read at 38.3 µM for the half of the compounds with a filed dose
# HCMV antiviral = human cytomegalovirus inhibition. HFF cells, HCMV-luciferase reporter, 72 h; active compounds read low. 4.5% of 410,000 active. activity change, negative = inhibition, % at 57.5 µM; in the data active = activity change below about -60%; inconclusive = no clear call, values can overlap the other calls; inactive = above about -39%
#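 Inhibition of viral replication was scored as loss of reporter luminescence in HFFs infected with HCMV-luciferase (MOI 1 PFU/cell) for 72 h; compounds tested at 2 doses, normalized to buffer and Salinomycin controls.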
# Shiga inhibitor = blocks Shiga toxin action in Vero cells. AID 2315. Vero cells, Shiga toxin protein synthesis inhibition reporter. inhibition, % at 38.7 µM. 9.2% of 290,000 active; in the data active = inhibition mostly above about 28%, no sharp cut-off; inactive = mostly below about 43%
# Pf growth 96h = inhibits malaria parasite growth, 96 h; Potency, µM (series often up to 28.7 µM), hits mostly inhibitors; P. falciparum luciferase reporter growth, 96 h; 6.9% of 320,000 active
#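 Two-generation exposure (96 h) targets delayed-death phenotype. Reporter parasites carrying integrated firefly luciferase, in red cells at 2% hematocrit and 0.05% parasitemia final, kept at 37 C, 5% CO2; luminescence loss indicates inhibition.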
# Numbers stand for hits; – = inactive; ? = inconclusive; · = no result given. Unless noted, calls follow the shape of the dose curve; as a rule, active = well fitted inhibition curve with a large enough effect; inconclusive = small, poorly fitted or top-dose-only effect, or another doubt; inactive = no such curve, though single readings can be large or run the other way.
SMILES,HCV inhibitor,Pf growth 48h,Cycloheximide cs,HCMV antiviral,Shiga inhibitor,Pf growth 96h
Nc1nnc(P(c2ccccc2)c2ccccc2)s1,–,–,–,-64.5,–,–
CN(Cc1ccccc1)C(=O)c1ccc(NC(=O)C2CCCN(C(=O)OC(C)(C)C)C2)cc1 (centres undefined),6.3µM,·,·,–,·,·
CN(/N=C/c1ccncc1)c1cnc2ccccc2n1,–,–,47.9,–,75.3,?
O=C(N=C1c2ccccc2CN1c1ccc(F)cc1)c1ccc(Cl)nc1,–,–,24,–,–,–
COc1cc(/C=C2\SC(=S)N(NS(=O)(=O)c3ccccc3)C2=O)cc(OC)c1OC,–,9.3µM,–,–,–,–
C/C(=N\NC(=O)c1ccccc1OCCOc1ccccc1)c1ccccc1F,?,12µM,·,–,·,?
CC1(C)Cc2c(C#N)c(NCCN3CCOCC3)nc(-c3ccccc3)c2CO1,–,–,–,–,–,–
c1ccc(C[n+]2ccccc2)cc1,?,?,·,–,·,?
COc1ccc(C(=O)NCCCCCCNC(=O)c2ccc(OC)cc2)cc1,–,–,16,–,–,–
O=C(Nc1ccc(NC(=O)C2CC2)nc1)c1cccs1,–,–,30,–,60,–
COCCN1Cc2cccc(C(=O)Nc3cc(C)cc(C)c3)c2C1=O,?,–,–,–,–,–
c1ccc(Nc2ccc(NCCc3c[nH]c4ccccc34)cc2)cc1,·,·,·,–,·,·
OCC[C@@H]1C[C@H](O)[C@@H](O)[C@@]2(CCCO2)O1,–,·,·,–,·,·
CCCCC(=O)Nc1ccc(NC(=O)c2cccs2)cn1,–,·,·,–,·,·
COc1cccc(Cn2c3ccc(NC(=O)CCc4ccc(F)cc4)cc3c(=O)n2C)c1,·,·,·,-85,·,·
COc1ccc(CC(=O)Nc2ccc(C)c(S(=O)(=O)N3CCCCCC3)c2)cc1,?,?,·,–,·,–
CCC1CCCCN1CCCNC(=O)C1CC(=O)N(CCc2ccccc2)C1 (centres undefined),–,–,–,–,–,?
Brc1ccccc1OCCCCCN1CCOCC1,?,–,29.5,–,134.6,–
Cc1ccc(NC(=S)C2=C(O)c3sccc3N(C)S2(=O)=O)cc1,–,–,19,–,–,·
Cc1nc(=S)c2c([nH]1)-c1ccccc1CC21CCCCC1,–,?,–,–,–,?
O=C(N=Nc1c(O)[nH]c2ccccc12)c1cc(NS(=O)(=O)c2cccs2)cc(NS(=O)(=O)c2cccs2)c1,–,?,–,–,–,?
CN1CCC(NC(=O)C2(C)CCN2Cc2ccc3ccccc3c2)CC1 (centres undefined),·,·,·,–,·,·
CC(=O)Nc1ccc(OCC(O)Cn2nc(C)c(C)c2C)cc1 (centres undefined),–,–,–,–,–,10µM
CCN(CC)c1nc(NN)nc(Nc2ccc(C)c(Cl)c2)n1,–,·,·,–,·,·
CN(C)CC(C)(C)CNC(=O)C1CCN(CCCc2ccccc2)CC1,13µM,?,–,–,–,?
SMILES,HCV inhibitor,Pf growth 48h,Cycloheximide cs,HCMV antiviral,Shiga inhibitor,Pf growth 96h
Cc1cc(C)c2c(-n3cccc3)c(C(=O)NCCCN3CCCCC3C)sc2n1 (centres undefined),·,·,·,–,·,·
CCOCCCNc1ccc(-c2ccccc2)nn1,–,–,27,–,109,–
CCOC(=O)C1CCCN(Cc2ccc(O)c(OC)c2)C1 (centres undefined),–,–,–,–,–,–
CN(Cc1ccccc1)C(=O)c1ccc(NC(=O)Cc2ccc(NC(=O)C3CCN(C(=O)CCc4ccccc4)CC3)cc2)cc1,?,·,·,-89,·,·
c1ccc(CSc2nnc(-c3cccs3)n2Cc2ccco2)cc1,–,?,–,–,–,–
O=c1[nH]c(SCc2ccc(Cl)cc2)nc2[nH]ncc12,–,?,19,–,–,?
Nc1ccc2oc(-c3ccccc3Cl)cc(=O)c2c1O,?,–,50,–,43,–
CCN(Cc1ccccc1)C(=O)COC(=O)c1cnc(C)cn1,–,–,–,–,–,–
COc1ccc(CN(C(=O)CSc2nnc(-c3ccc(F)cc3)o2)c2ccc(F)cc2)cc1,?,–,–,–,–,–
CCOc1ccc(C2C(C#N)=C(N)Oc3c2c(=O)oc2ccccc32)cc1 (centres undefined),–,–,–,–,–,?
